Data on 5 molecules can be found in PubChem BioAssay AID1731 (National Center for Advancing Translational Sciences (NCATS), 2009).

Activity calls are given as the source filed them. Calls follow the shape of the dose curve; as a rule, active = well fitted curve in the direction sought with a large enough effect; inactive = no such curve, though single readings can be large or run the other way.

Chain of Epidermal growth factor receptor (Homo sapiens) (P00533 whole entry, looked up): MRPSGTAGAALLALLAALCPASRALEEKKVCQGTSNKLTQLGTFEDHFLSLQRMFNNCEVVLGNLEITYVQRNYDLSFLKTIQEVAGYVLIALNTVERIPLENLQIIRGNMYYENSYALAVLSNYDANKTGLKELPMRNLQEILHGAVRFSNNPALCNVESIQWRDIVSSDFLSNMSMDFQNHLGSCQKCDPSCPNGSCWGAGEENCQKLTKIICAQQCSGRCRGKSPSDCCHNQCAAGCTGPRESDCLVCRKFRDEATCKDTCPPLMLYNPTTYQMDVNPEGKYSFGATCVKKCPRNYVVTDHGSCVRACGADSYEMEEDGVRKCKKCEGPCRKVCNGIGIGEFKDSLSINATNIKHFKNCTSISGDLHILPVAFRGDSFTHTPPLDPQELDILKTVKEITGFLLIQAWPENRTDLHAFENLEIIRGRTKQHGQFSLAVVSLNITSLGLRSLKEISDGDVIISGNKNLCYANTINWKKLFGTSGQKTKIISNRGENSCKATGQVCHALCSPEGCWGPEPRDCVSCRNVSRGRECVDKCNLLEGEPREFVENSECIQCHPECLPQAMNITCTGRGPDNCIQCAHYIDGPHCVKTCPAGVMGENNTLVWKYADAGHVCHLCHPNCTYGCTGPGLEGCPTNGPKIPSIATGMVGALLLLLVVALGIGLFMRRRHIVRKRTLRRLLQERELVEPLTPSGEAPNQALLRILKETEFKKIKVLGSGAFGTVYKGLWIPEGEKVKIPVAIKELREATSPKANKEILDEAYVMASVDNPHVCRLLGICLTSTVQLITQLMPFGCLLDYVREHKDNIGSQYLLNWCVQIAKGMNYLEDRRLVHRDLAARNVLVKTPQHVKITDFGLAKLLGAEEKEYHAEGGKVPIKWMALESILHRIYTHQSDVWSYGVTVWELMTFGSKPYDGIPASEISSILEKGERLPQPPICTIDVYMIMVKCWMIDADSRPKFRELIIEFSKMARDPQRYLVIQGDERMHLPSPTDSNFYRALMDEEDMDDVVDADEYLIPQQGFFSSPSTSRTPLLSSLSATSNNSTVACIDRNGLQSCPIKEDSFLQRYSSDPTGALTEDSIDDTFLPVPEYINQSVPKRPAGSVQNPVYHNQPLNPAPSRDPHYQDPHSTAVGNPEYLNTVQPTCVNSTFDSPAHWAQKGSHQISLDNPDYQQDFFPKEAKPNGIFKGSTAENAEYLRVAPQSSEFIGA

The target of the assay is Epidermal growth factor receptor (Homo sapiens) (UniProt P00533). The experiment in a line: Assay for Inhibitors of the ERK Signaling Pathway using a Homogeneous Screening Assay: EGFR Kinase Inhibition. The settings on record: homogeneous biochemical assay; series mostly up to 21.9 µM. From the text:
qHTS Assay for Inhibitors of the ERK Signaling Pathway using a Homogeneous Screening Assay
NIH Chemical Genomics Center [NCGC]
NIH Molecular Libraries Screening Centers Network [MLSCN]
Assay Submitter (PI): Dr. Wei Zheng, NCGC/NIH
The Ras/extracellular-signal-regulated kinase (ERK) mitogen activated protein (MAP) kinase signaling pathway (ERK1/2 cascade) plays is a key role in transmitting signals from the cell surface to the nucleus (Nishida and Gotoh 1993; Chang and Karin, 2001). The cascade is initiated by the small G-protein Ras, which recruits Raf […], where activation occurs. Alternatively, this pathway can be activated by elevating intracellular cAMP.
Activation of the ERK pathway is essential in increased cell division and cell survival. Sustained and constitutive activation of the ERK pathway, however, has been linked to uncontrolled cell proliferation, increased cell survival, and tumor progression. Thus, the ERK has been as an attractive target for cancer chemotherapy in the past few years (Sebolt-Leopold and Herrera, 2004). Given its physiological and pathological importance, assessment of ERK phosphorylation has been broadly performed in both basic research and drug discovery. Most assays for the measurement of ERK phosphorylation use the antibody-based detection methods, such as western blot and ELISA. These assays require multiple reagent additions with cell wash steps and are not suitable for high-throughput screening.
The current cell-based ERK phosphorylation assay was performed using AlphaScreen platform. AlphaScreen is a two bead-based proximity-dependent chemical energy transfer luminescent assay platform. The assay reagents (ERK SureFire(TM) kit) were supplied from TGR BioSciences (Australia). In the presence of specific antibodies, phosphorylated ERK will bring "donor" and "acceptor" beads to a proximity range (<200 nm), and subsequently lead a chemical luminescent reaction upon exciting donor beads with 680 nm laser. To validate pathway hits from the cell-based assay, enzyme assays consisting of EGFR tyrosine kinase, Raf and MEK were used as a means of deciphering the enzymes of target for the prioritized group of compounds derived from the HEK-293 cell based assay. The compounds were tested against significant members of the ERK signaling pathway EGFR and EGFR mutants (EGFR L858R, EGFR T790M, and EGFR L858R T790M). In order to establish the specificity of the prioritized compounds for EGFR and EGFR mutants, the compounds were also assayed against other important ERK signaling pathway enzymes, c-RAF and MEK-1.
NCGC Assay Protocol Summary:
The HTRF kinase assay (components supplied as kit by Cisbio) was chosen for the EGFR and EGFR mutant enzyme assays that applied the time resolved fluorescence resonance energy transfer (TR-FRET) principle. A peptide substrate is labeled with a biotin that can bind to XL665 labeled streptavidin and the anti-phosphoresidue antibody is labeled with Eu+. Upon phosphorylation of the substrate, the antibody binds to phosphorylated substrate that enables TR-FRET detection in homogenous assay format.
An HTRF Kinease TK assay kit (Cisbio, Bedford, MA) was used to develop the EGFR and EGFR mutant assays (Harbert et al., 2008. Harbert C, Marshall J, Soh S, Steger K. Development of a HTRF Kinase Assay for Determination of Syk Activity. Current Chemical Genomics. 1: 20-26. 2008). EGFR and EGFR mutants were obtained from Invitrogen. […]
Turning to `Cc1nc2c(=O)n(C)c(=O)nc-2n(C)n1`, the outcome was inactive. Turning to `Cn1nc(-c2ccccc2)nc2c(=O)n(C)c(=O)nc1-2`, the molecule was classed as inactive. As for `CN1CCN(c2cccc3c2C(=O)c2ccccc2C3=O)CC1`, the outcome was inactive. The value for `CCn1nc(-c2ccccc2)nc2c(=O)n(C)c(=O)nc1-2` was “inactive”; that for `CCn1nc(-c2cccs2)nc2c(=O)n(C)c(=O)nc1-2` was “inactive”.
